# High-throughput results from PubChem.
# Hits are enriched below; roughly 4.1% of the tested compounds scored in any of these assays.
# hcDAF-12 act: activates DAF-12 receptor from parasite H. contortus; HEK293 hcDAF-12 lit1-tk-luc reporter, luminescence; 0% DMSO, 100% Δ7-dafachronic acid; AID 652067; actives 1.4% (n = 370,000); activation, % at 6.8 µM;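 active = activation above the mean of all tested compounds plus 3 SD, cut at about 5.5% in these data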
# ssDAF-12 act: activators of S. stercoralis DAF-12 nuclear receptor; HEK293 ssDAF-12/GRIP1 lit1-tk-luc reporter, luminescence; % of 3 µM dafachronic acid response; activation, % at 6.8 µM; actives 1% (n = 370,000); AID 652126;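 active = activation above the mean over all tested compounds plus 3 SD, cut at about 0.9% in these data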
# DAX1 inh-1: DAX1 (NR0B1) inhibition, primary screen; HEK293T StAR-luciferase reporter, SF-1/DAX-1 repression relief; inhibition, % at 6.8 µM; actives 1.1% (n = 370,000);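 active = inhibition above the mean over all tested compounds plus 3 SD, cut at about 3.6% in these data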;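 also: higher inhibition means more luminescence from relief of DAX-1 repression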
# hgDAF-12 ag: activates the H. glycines DAF-12 receptor ligand-binding domain. AID 687014. HEK293 GAL4-hgDAF12 UAS-luciferase reporter, agonist luminescence; normalized to butyrate control. actives 1.8% (n = 370,000). activation, % at 6.8 µM;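 active = activation above a cutoff set at the mean of all screened compounds plus 3 SD, cut at about 10% in these data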
# PolyA inh: inhibitors of polyadenylation in S. cerevisiae | AID 1875 | S. cerevisiae SKY197-pL101 polyadenylation reporter, beta-gal luminescence; efflux-impaired pdr1/pdr3 knockout yeast; score 100 = 6 SD above DMSO | actives 0.02% (n = 300,000) | activity score, % at 12 µM;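 active = lowest replicate activity score at least 50, where 100 means six control SD above control mean; inconclusive = lowest score under 50 but half or more replicates reach 50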;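 also: yeast exposed to compound for 9 h at 30 °C; higher score means more reporter readthrough which indicates perturbed polyadenylation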
# DAX1 inh-2: NR0B1 (DAX1) inhibition; P51843; HEK293 Gal4-DAX1 luciferase reporter, luminescence; inhibition, % at 6.75 µM; actives 0.99% (n = 340,000); AID 504766;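 active = inhibition above the mean over all tested compounds plus 3 SD, cut at about 4.2% in these data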;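 also: inhibition shows as a rise in luminescence from relieved DAX1 repression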
# Target sequence (P51843 207-470 limits assumed): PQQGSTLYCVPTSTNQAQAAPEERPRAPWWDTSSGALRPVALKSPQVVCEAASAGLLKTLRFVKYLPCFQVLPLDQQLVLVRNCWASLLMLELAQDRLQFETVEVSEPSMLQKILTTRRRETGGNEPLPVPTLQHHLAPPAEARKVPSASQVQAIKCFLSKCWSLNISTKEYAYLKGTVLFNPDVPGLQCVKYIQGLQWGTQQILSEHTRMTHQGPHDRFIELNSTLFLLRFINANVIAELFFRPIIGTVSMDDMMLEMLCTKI
# Hits are given with their value; 0 = inactive; ? = inconclusive; - = no result given.
SMILES,hcDAF-12 act,ssDAF-12 act,DAX1 inh-1,hgDAF-12 ag,PolyA inh,DAX1 inh-2
CC(C)CC1C(=O)N(Cc2cn(CCC3OCCCO3)nn2)CCS(=O)(=O)N1Cc1ccc(-c2ccc(Cl)nc2)cc1 (stereo not drawn),0,0,0,0,-,5.1
Cc1nnc(SCc2cccc3ccccc23)s1,0,0,0,0,0,7.0
COc1ccccc1CNC(=O)CN1C(=O)c2ccccc2S1(=O)=O,0,0,0,0,0,4.5
c1ccc(CSc2nnc(-c3cccs3)o2)cc1,0,0,0,0,0,0
COCCCNC(=O)COc1ccc(Br)cc1Cl,0,0,0,11,0,0
CCOc1ccc(NC(=O)c2cccc(NC(=O)c3ccccc3)c2)cc1,0,0,0,0,0,0
COC(=O)Cn1c(CCC(=O)O)ccc1-c1ccccc1,0,0,0,0,0,5.2
CCCCN(C(=O)CSCc1ccc(C)cc1)c1c(N)n(CCC)c(=O)[nH]c1=O,0,0,0,0,0,0
Cc1cccc2sc(N3CCN(C(=O)C4COc5ccccc5O4)CC3)nc12 (stereo not drawn),0,0,0,0,0,0
CCn1ncc(N2CCOCC2)c(Cl)c1=O,0,0,0,0,0,0
C#CCOCCOCCOCCNc1nc(N2CCOCC2)nc(N2CCN(C(=O)[C@H](CCC(=O)O)n3cc(C(N)CC(C)C)nn3)CC2)n1 (stereo partly drawn),0,0,-,0,-,-
Cc1ccc(-n2c(C)nc3ccsc3c2=O)cc1,0,0,0,0,0,0
COc1ccc(N(CC(=O)NCCSc2ccccn2)S(C)(=O)=O)cc1,0,0,0,0,0,0
N#Cc1ccc(C(=O)N/N=C/c2cn(CC(=O)O)c3ccccc23)c(F)c1,5.7,0,0,0,0,0
Cc1cc(Br)c2[nH]cc(CCNC(=O)c3ccco3)c2c1,0,0,0,0,0,0
C=CCCC(=O)N1C[C@H]2CCN(C)[C@H]2C[C@H]1c1ccccc1Br,0,0,0,0,-,-
Brc1ccccc1-n1nnc(-c2cnc3ccccc3c2)n1,17.4,3.5,5.2,12.8,0,0
CC1CN(c2nc3ccccc3nc2NS(=O)(=O)c2ccccc2)CC(C)O1 (stereo not drawn),0,0,0,0,-,0
COc1ccc(-c2cc(C(F)F)n3ncc(C(=O)N4CCc5ccccc54)c3n2)cc1,0,0,0,0,0,0
CC(O)/C=C/c1ccc2ccccc2n1 (stereo not drawn),0,0,0,0,0,0
NC(=O)CSCc1nc2ccccc2s1,6.0,0,0,0,0,0
Cc1cccc(/C=N/NC(=O)c2ccc(Br)cc2)c1,0,0,0,11.9,0,0
Cc1c(C(=O)NCCCN2CCOCC2)oc2ccc(S(=O)(=O)N3CCOCC3)cc12,0,0,0,0,0,0
Cc1nc(/C=C/c2ccccc2)[nH]c(=O)c1-c1ccccc1,0,0,0,12,0,0
O=c1c(-c2cccc([N+](=O)[O-])c2)[n+]([O-])c2ccccc2n1O,0,0,0,0,0,6.5
SMILES,hcDAF-12 act,ssDAF-12 act,DAX1 inh-1,hgDAF-12 ag,PolyA inh,DAX1 inh-2
O=C(COC(=O)c1ccc(O)cc1O)NC(=O)Cc1ccccc1,0,0,0,0,-,0
CCCCCCCCN1C(=O)[C@@H](CC(=O)NCc2cccc(C(F)(F)F)c2)C[C@@]2(C(=O)OC)C1=C[C@H](COCc1ccccc1)O[C@@H]2C,0,0,0,0,-,-
COCCn1c(C)cc(C(=O)COC(=O)c2ccc(-n3nc(C)cc3C)cc2)c1C,0,0,0,0,0,0
O=C(Nc1ccccc1C(F)(F)F)c1cc(-c2ccccc2O)on1,0,0,0,12.3,0,0
CCC(C(=O)Nc1c(C)cccc1C)n1c(-c2ccc(=O)[nH]c2)nc2ccccc21 (stereo not drawn),0,1.5,0,0,-,-
Cc1cc(NC(=O)c2cc(-c3ccc(O)cc3)on2)no1,0,0,0,10.7,0,0
COC(=O)/C(C#N)=C1/C=Cc2ccccc2N1,5.9,0,0,0,0,0
CN(C)CCCNc1nc2cc(-c3ccc4c(ccn4C)c3)sc2c(=O)n1C,0,0,0,11.8,-,-
Cc1cc(C)cc(NC(=O)Nc2ccc3ccccc3n2)c1,0,0,0,0,0,0
O=C(NCCc1ccccc1)c1cccs1,0,0,0,11,0,0
Cn1c(/N=C/c2cccs2)nc2ccccc21,5.8,0,0,0,0,0
CC(=O)Nc1ccc(C(=O)NN2C(=O)NC3(CCCCC3)C2=O)cc1,0,0,0,0,0,0
CN(C)S(=O)(=O)N1CCCC(C(=O)c2ccc(-c3ccccc3)cc2)C1 (stereo not drawn),0,0,0,0,0,4.3
O=C(NC1CCCCC1)c1cc(-c2ccccc2Cl)on1,0,0,0,0,0,0
O=C1CCC(C(=O)N2CCCCCC2)CN1CCc1ccc(Cl)cc1 (stereo not drawn),0,0,0,0,0,0
COc1ccc(C(=O)OCCCN(C)C2CN(Cc3cn(Cc4ccccc4C(F)(F)F)nn3)S(=O)(=O)C2)cc1OC (stereo not drawn),0,0,0,0,-,-
CC1=NN(c2nc(-c3ccc(C)cc3)cs2)C(=O)C1N=Nc1ccccc1O (stereo not drawn),0,0.9,0,0,0,-
O=C(CSc1nnc(-c2ccc(Cl)cc2)o1)N1CCOCC1,0,0,0,11,0,0
CCOC(=O)/C(=C\c1c[nH]c2ccccc12)NC(C)=O,0,1.4,0,0,0,0
Cc1ccn2c(=O)nc(SCC(=O)c3ccc(Cl)cc3)nc2c1,0,0,0,0,0,0
COc1ccccc1Cc1c(-c2ccc(C#N)cc2)nc2c3ccccc3ccn12,0,0,0,0,-,-
Cc1cc(N)ncc1[N+](=O)[O-],0,0,0,0,-,4.2
COc1ccc(N=Cc2c(O)n(-c3cccc(C)n3)c(=O)c3ccccc23)c(OC)c1,0,0,0,0,0,5.2
NS(=O)(=O)c1ccc(NC(=O)/C(=C/c2ccncc2)NC(=O)c2ccccc2)cc1,0,0,0,0,0,0
O=S1(=O)c2ccc(Br)cc2OC[C@H](Cc2ccccc2)N1Cc1cn(Cc2ccc(C(F)(F)F)cc2)nn1,0,0,0,0,-,-
O=c1[nH]c(/C=C/c2ccccc2F)nc2ccccc12,0,0,0,11,0,0
CN(C)[C@H]1CCN(c2ccc3c(c2)O[C@@H]2CCN(C2)S3(=O)=O)C1,0,0,0,0,-,-
CCOC(=O)/C(C#N)=C\c1cc(C)n(-c2ccccc2)c1C,0,0,0,0,0,5.3
